The values that follow come from PubChem BioAssay (Tox21).

Results filed as inconclusive are left out. Activity calls are given as the source filed them. Unless noted, calls come from the whole dose curve; as a rule, active = well fitted curve in the direction sought with a large enough effect in the repeat runs; inconclusive = weak or mixed curves; inactive = no such curve, though single readings can be large; an effect the other way counts as inactive or inconclusive.

A short description of assay [1]: qHTS assay to identify small molecule antagonists of the glucocorticoid receptor (GR) signaling pathway - cell viability counter screen (AID 720693). Note: nearly all actives have a fitted effect of over 55% in size. A general note: In qHTS, concentration-response curves come from the screen itself.
Assay [2] is described as follows: qHTS assay for identifying genotoxic compounds that show differential cytotoxicity against isogenic chicken DT40 cell lines with known DNA damage response pathways - wild type cell line (AID 743012). Note: nearly all actives have a fitted effect of over 60% in size. Note: potency is the fitted concentration of half-maximal effect. An outline of the steps: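 Wild type DT40, 300 cells/well, ~0.5 h settle at 37 C/5% CO2; compounds in DMSO added by pintool; 40 h at 37 C/5% CO2; CellTiter-Glo, 30 min RT; luminescence.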

Assay [3] can be described thus: qHTS assay for identifying genotoxic compounds that show differential cytotoxicity against isogenic chicken DT40 cell lines with known DNA damage response pathways - Rev3 mutant cell line (AID 743014). Note: nearly all actives have a fitted effect of over 55% in size. Note: potency is the fitted concentration of half-maximal effect.
A short description of assay [4]: qHTS assay for identifying genotoxic compounds that show differential cytotoxicity against isogenic chicken DT40 cell lines with known DNA damage response pathways - Rad54/Ku70 mutant cell line (AID 743015). Note: nearly all actives have a fitted effect of over 60% in size. Note: potency is the fitted concentration of half-maximal effect.
A short description of assay [5]: qHTS assay to identify small molecule antagonists of the androgen receptor (AR) signaling pathway - cell viability counter screen (AID 743033; note: nearly all actives have a fitted effect of over 45% in size).
A short description of assay [6]: qHTS assay to identify small molecule antagonists of the androgen receptor (AR) signaling pathway using the MDA cell line - cell viability counter screen (AID 743041; note: nearly all actives have a fitted effect of over 45% in size). An outline of the steps:
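MDA-kb2 AR-luc human breast carcinoma cells (MMTV-luciferase, AR/GR responsive) were treated with compounds plus R1881 agonist for 16 h at 37 °C. Viability was read as CellTiter-Fluor fluorescence in the same wells as the reporter assay.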

In assay [7] the target is Androgen receptor (Homo sapiens) (UniProt P10275). The experiment in a line: qHTS assay to identify small molecule antagonists of the androgen receptor (AR) signaling pathway (AID 743035; active = well fitted inhibition curve with a large enough effect in the signal ratio in the repeat runs, not every such curve was filed as active; the % refers to the signal ratio). The gist of the method: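 Fluorescence from a beta-lactamase FRET substrate (LiveBLAzer B/G, 2 h, room temperature) measured inhibition of R1881-stimulated signaling in GeneBLAzer AR-UAS-bla HEK293 cells exposed to compound for 16 h at 37C.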

Assay [8] shares this target. The experiment in a line: qHTS assay to identify small molecule agonists of the androgen receptor (AR) signaling pathway using the MDA cell line (AID 743040; note: nearly all actives have a fitted effect of over 20% in size). An outline of the steps: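 MDA-kb2 breast carcinoma cells stably carrying an MMTV-driven luciferase reporter (AR- and GR-responsive) were seeded and held 5 h at 37C, 0% CO2, then exposed to compounds in DMSO for 16 h. Luminescence was read 30 min after ONE-Glo addition.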

Assay [9] shares this target. The experiment in a line: qHTS assay to identify small molecule antagonists of the androgen receptor (AR) signaling pathway using the MDA cell line (AID 743042; note: nearly all actives have a fitted effect of over 55% in size). The gist of the method:
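MDA-kb2 cells (human breast carcinoma, stably carrying an MMTV-luciferase reporter responsive to AR and GR) were plated at 3,000 cells/well and preincubated 5 hr at 37C, then given compound plus R1881 agonist for 16 h. ONE-Glo luminescence was read.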

Assay [10] has the same target. The experiment in a line: qHTS assay to identify small molecule agonists of the androgen receptor (AR) signaling pathway (AID 743036; active = well fitted activation curve with a large enough effect in the signal ratio in the repeat runs, with a control signal flat, not every such curve was filed as active; the % refers to the signal ratio). An outline of the steps: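 Screening used 2,000 AR-bla HEK293 cells per well, treated 16 h at 37C with test compounds in DMSO alongside positive and DMSO-only controls; beta-lactamase activity was then read by LiveBLAzer B/G FRET fluorescence after 2 h at room temperature.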

Androgen receptor (Homo sapiens), sequence (P10275 whole entry, looked up): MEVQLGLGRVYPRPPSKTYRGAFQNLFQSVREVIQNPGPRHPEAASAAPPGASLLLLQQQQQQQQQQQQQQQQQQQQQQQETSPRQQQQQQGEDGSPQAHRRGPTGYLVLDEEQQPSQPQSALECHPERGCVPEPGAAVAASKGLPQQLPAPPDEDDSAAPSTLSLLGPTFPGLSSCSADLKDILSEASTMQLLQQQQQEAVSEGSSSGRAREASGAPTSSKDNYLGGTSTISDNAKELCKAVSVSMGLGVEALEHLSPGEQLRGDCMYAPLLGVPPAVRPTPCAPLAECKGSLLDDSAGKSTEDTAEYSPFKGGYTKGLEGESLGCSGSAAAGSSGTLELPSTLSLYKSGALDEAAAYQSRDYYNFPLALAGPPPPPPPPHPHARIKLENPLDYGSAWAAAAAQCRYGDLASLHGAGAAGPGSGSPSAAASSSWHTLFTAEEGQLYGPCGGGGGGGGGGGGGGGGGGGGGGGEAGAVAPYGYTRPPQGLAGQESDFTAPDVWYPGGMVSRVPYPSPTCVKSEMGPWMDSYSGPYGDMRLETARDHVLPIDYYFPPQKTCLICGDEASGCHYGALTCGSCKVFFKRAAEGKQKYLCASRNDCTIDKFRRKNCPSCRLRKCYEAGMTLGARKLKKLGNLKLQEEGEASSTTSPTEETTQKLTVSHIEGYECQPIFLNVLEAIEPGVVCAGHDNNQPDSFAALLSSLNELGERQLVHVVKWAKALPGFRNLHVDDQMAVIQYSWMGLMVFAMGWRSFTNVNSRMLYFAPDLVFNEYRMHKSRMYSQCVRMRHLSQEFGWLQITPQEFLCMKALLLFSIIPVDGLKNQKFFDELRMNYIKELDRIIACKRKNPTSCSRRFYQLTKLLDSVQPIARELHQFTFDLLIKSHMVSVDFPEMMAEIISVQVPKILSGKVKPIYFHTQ

As for `O=[N+]([O-])c1cccc(I)c1`, the Potency result in [1], in [2], in assay [3], in assay [4], in [5] and in [6] was “inactive” in each case.

Consider `Cc1cc(SC2=C(O)C[C@@](CCc3ccc(N)cc3)(C(C)C)OC2=O)c(C(C)(C)C)cc1CO`, for which the Potency entry in [1], in assay [2], in [3], in assay [4], in assay [5] and in assay [7] was “inactive” each time. Also, the Potency entry in assay [6] and in assay [9] was “inactive” throughout. The compound was classed as inactive in assay [8].

Turning to `NC(=O)c1ccccc1`, the Potency entry in [1], in assay [2], in [3], in assay [4], in [5] and in [7] was “inactive” in each case. In addition, the Potency result in assay [6] and in assay [9] was “inactive” each time. The result in assay [10] and in assay [8] was inactive.

With `O=C(O)c1cccc(C(=O)O)c1C(=O)O`, the Potency result in [1], in [2], in assay [3], in assay [4], in assay [5] and in assay [7] was “inactive” in each case. Further, the Potency result in assay [6] and in [9] was “inactive” in each case. The outcome in assay [10] and in assay [8] was inactive.

Consider `CCCCC(CC)COCCC#N` (configuration not stated), for which the Potency entry in assay [1], in assay [2], in assay [3], in assay [4] and in [5] was “inactive” each time.

In the case of `CCC1=C(C)CN(C(=O)NCCc2ccc(S(=O)(=O)NC(=O)NC3CCC(C)CC3)cc2)C1=O` (configuration not stated), the Potency result in assay [1], in [2], in [3], in [4], in [5] and in [7] was “inactive” throughout. In addition, the Potency result in [6] and in assay [9] was “inactive” throughout. Further, the compound was called inactive in assay [8].

`OCCCO`: the Potency entry in assay [1], in assay [2], in assay [3], in assay [4], in [5] and in assay [6] was “inactive” each time. In addition, the Potency result in assay [9] is “inactive”. Further, the outcome in [10] and in [8] was inactive.

Consider `CCOCCn1c(N2CCCN(C)CC2)nc2ccccc21`, for which the Potency entry in assay [1], in [2], in [3], in assay [4], in assay [5] and in assay [7] was “inactive” each time. Besides, the Potency result in [6] and in assay [9] was “inactive” throughout. For the same compound, in assay [8], the result was inactive.

In the case of `CCC(C)CCCC(C)(C)O` (configuration not stated), the Potency result in assay [1], in [2], in assay [3], in assay [4], in [5] and in [6] was “inactive” each time.

As for `COc1cccc([C@H](O)C2CCN(CCc3ccc(F)cc3)CC2)c1OC`, the Potency entry in assay [1], in assay [5] and in assay [6] was “inactive” throughout. In addition, the Potency in assay [2] is 27.3 µM (active); in assay [3] it was 1.72 µM (active); in assay [4] it was 4.33 µM (active).

Take `Cc1cc(C)n(CO)n1`: the Potency entry in assay [1], in assay [2], in assay [3], in assay [4], in assay [5] and in assay [6] was “inactive” each time.

For the compound `O=C(O)c1cc(C(=O)O)cc([N+](=O)[O-])c1`, the Potency result in assay [1], in [2], in assay [3], in [4], in [5] and in [6] was “inactive” throughout.

For `O=C(Cl)c1cc(Cl)cc(Cl)c1`, the Potency entry in assay [1], in [2], in assay [3], in [4], in [5] and in [6] was “inactive” throughout.

In the case of `C=CC(C)CCC=C(C)C` (configuration not stated), the Potency entry in [1], in assay [2], in [3], in [4], in assay [5] and in [6] was “inactive” in each case.

Consider `Nc1ccc(-c2ccc(F)cc2)cc1`, for which the Potency entry in assay [1], in [5] and in assay [6] was “inactive” each time. For the same compound, the Potency in [2] was 68.6 µM (active); in assay [3] it was 48.6 µM (active); in assay [4], 68.6 µM (active).

As to `N#CCCCC(C#N)CCC#N` (configuration not stated), the Potency result in assay [1], in assay [2], in assay [3], in [4], in [5] and in assay [6] was “inactive” each time.

For the compound `CC(C)(C)c1ccc(CCC=O)cc1`, the Potency result in [1], in assay [2], in assay [3], in assay [4], in [5] and in [6] was “inactive” in each case.

In the case of `CCCCCCCCCCCCCCCCN`, the Potency entry in assay [1], in assay [2], in assay [3], in [4], in assay [5] and in [6] was “inactive” throughout.

Take `COC(=O)C(C)(C)C`: the Potency entry in assay [1], in assay [2], in assay [3], in assay [4], in assay [5] and in [6] was “inactive” throughout.

Turning to `Nc1ccc(C(=O)Oc2ccccc2)c(O)c1`, the Potency result in assay [1], in assay [3], in assay [5] and in [6] was “inactive” in each case. The Potency in assay [2] and in [4] was 29.8 µM (active) in each case.

Consider `CCC(=O)O[C@@H]1C[C@H]2CC[C@]1(C)C2(C)C`, for which the Potency entry in [1], in assay [2], in assay [3], in [4], in [5] and in [6] was “inactive” throughout.

Regarding `CCCCOc1ccc(N)cc1`, the Potency result in assay [1], in assay [2], in assay [3], in assay [4], in assay [5] and in assay [6] was “inactive” in each case.

`CCn1nc(Cc2ccccc2)cc1C1CCN(C[C@H]2C[C@H](N(C)[C@@H](C(=O)O)C(C)C)C[C@@H]2c2cccc(F)c2)CC1`: the Potency entry in assay [1], in assay [5] and in assay [6] was “inactive” each time. For the same compound, the results for the Potency in [2], in [3] and in assay [4] were 61.1 µM (active), 61.1 µM (active) and 24.3 µM (active), respectively.

On to `CC(CCl)OC(C)CCl` (configuration not stated), for which the Potency result in assay [1], in assay [2], in [3], in [4], in [5] and in assay [6] was “inactive” in each case.

In the case of `CCCCCCCCCC(C)C=O` (configuration not stated), the Potency entry in assay [1], in [2], in assay [3], in [4], in assay [5] and in [6] was “inactive” throughout.

Regarding `C=CC(=O)OCCCCCCCCCC`, the Potency result in [1], in assay [2], in [3], in assay [4], in assay [5] and in [6] was “inactive” each time.

As to `CCCCCC1CCC(=O)O1` (configuration not stated), the Potency entry in assay [1], in [2], in [3], in [4], in assay [5] and in [6] was “inactive” throughout.

On to `Cc1ccccc1CCO`, for which the Potency entry in assay [1], in [2], in assay [3], in [4], in [5] and in assay [6] was “inactive” in each case.
